Most compounds without a hit are left out; they make up all but 1.6% or so of the library.
FUS yeast rescue = FUS proteinopathy suppression in yeast; S. cerevisiae FUS-expressing, growth rescue, OD600, 24 h; Potency, µM (top dose mostly 76.6 µM), hits mostly activators; hit rate 0.24% among 390,000;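 further: plate controls were DMSO vehicle for no effect and reference control for full effect; nearly all actives have a fitted effect of over 55% in size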
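Compound concentration series was pinned onto galactose-induced FUS-expressing yeast seeded at OD 0.005. Plates sat 24hr at 30C; absorbance at 600 nm gave growth. DMSO served as background control.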
Mito fusion act = mitochondrial division inhibition or fusion activation | S. cerevisiae fusion-defective mutant growth rescue, CellTiterGlo 48 h | Potency, µM (series often up to 46.1 µM), for inactives: at the highest dose growth rescue (activation), most hits filed as activators | hit rate 0.23% among 320,000; further: % of control where 0% means no effect; nearly all actives have a fitted effect of over 45% in size
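S. cerevisiae fusion-defective temperature-sensitive mutants (e.g. fzo1-1, mgm1-5) grown 48 h at 37C in YPEG (ethanol/glycerol non-fermentable) medium with 23 nl compound per well; growth rescue read as CellTiterGlo luminescence.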
12-LOX inh = ALOX12 (human) lipoxygenase inhibition; P18054; purified 12hLO, xylenol orange hydroperoxide absorbance; Potency, µM (highest dose often 108 µM), without a hit: at the highest dose activity change, negative = inhibition, hits mostly inhibitors; hit rate 1.1% among 580,000; AID 1671190; further: on the % scale 0 is the no-effect control and ±100 the full control effect
Target sequence (P18054 whole entry, looked up): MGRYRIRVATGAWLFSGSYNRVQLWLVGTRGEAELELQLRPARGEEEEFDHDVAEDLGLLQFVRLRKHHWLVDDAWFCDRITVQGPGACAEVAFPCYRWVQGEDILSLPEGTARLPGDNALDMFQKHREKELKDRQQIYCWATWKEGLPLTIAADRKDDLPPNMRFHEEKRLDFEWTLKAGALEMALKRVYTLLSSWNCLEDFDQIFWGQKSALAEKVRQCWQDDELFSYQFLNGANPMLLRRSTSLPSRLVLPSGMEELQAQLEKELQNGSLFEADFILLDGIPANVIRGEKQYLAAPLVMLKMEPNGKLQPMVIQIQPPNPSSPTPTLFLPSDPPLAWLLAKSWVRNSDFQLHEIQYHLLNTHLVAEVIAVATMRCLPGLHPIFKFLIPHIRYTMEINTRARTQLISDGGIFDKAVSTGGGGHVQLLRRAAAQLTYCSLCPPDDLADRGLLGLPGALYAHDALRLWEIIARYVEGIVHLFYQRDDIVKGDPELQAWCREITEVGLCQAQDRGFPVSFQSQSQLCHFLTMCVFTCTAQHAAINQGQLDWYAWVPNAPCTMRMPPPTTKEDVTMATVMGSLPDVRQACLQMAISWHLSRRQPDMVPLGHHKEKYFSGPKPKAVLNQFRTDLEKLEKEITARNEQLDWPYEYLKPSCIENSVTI
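Hydroperoxide product was detected by ferrous iron/xylenol orange as the 573 to 405 nm absorbance ratio. Arachidonic acid at 40 uM (final) was turned over for 30 min at room temperature by 150 nM human 12hLO, pH 7.0 Hepes buffer, after 15 min compound preincubation.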
gsp antagonist = gsp mutant antagonism | gsp-mutant cells, cAMP HTRF, 30 min | Potency, µM (series often up to 76.9 µM), without a hit: at the highest dose activity change, negative = inhibition, most hits filed as inhibitors | hit rate 0.4% among 340,000 | AID 624288; calls by dose curve; cell line not stated here;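 further: intracellular cAMP measured with PDE inhibitor Ro 20-1724 present during compound exposure; on the % scale 0 is the no-effect control and ±100 the full control effect; nearly all actives have a fitted effect of over 65% in size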
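Cells in G418 medium, seeded 16-24 h, 37C; buffer exchange to DPBS + 1 mM CaCl2, 0.5 mM MgCl2, 0.05% BSA; cpds in DMSO + […] (300 uM stock), 30 min 37C; HTRF cAMP detection.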
gsp agonist = agonists of gsp mutant (McCune-Albright syndrome); Potency, µM (doses to about 76.9 µM), for the others: at the top dose activation (cAMP increase), hits mostly activators; hit rate 0.13% among 340,000; gsp mutant cells, cAMP HTRF, 30 min; active means well fitted activation curve with a large enough effect; inconclusive means small, poorly fitted or top-dose-only effect, or another doubt; inactive means no such curve, though single readings can be large or run the other way; cell line not stated here;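 further: phosphodiesterase inhibitor Ro 20-1724 added with compounds to block cAMP breakdown; nearly all actives have a fitted effect of over 60% in size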
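Cells stably selected in G418 were plated at 2000/well, grown 16-24 hr, then given compounds in DMSO with the PDE inhibitor […] (300 uM solution added) for 30 min at 37C; cAMP was read by HTRF.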
The depositor's hits bear a star; i = inactive; u = inconclusive; x = no result shown; [ ] = remark or other dose. Unless noted, the call rests on the fitted dose curve; in most records, active means well fitted curve in the direction sought with a large enough effect; inconclusive means small, poorly fitted or top-dose-only effect, or another doubt; inactive means no such curve, though single readings can be large; an effect the other way counts as inactive or inconclusive. Potency means the concentration at half of the fitted maximal effect.

SMILES	FUS yeast rescue	Mito fusion act	12-LOX inh	gsp antagonist	gsp agonist
O=C(O)c1ccccc1-c1ccccc1C(=O)Nc1cccc(Br)c1	i	1.4%	-25.3%	-6.0%	-1.7%[15.4 µM]
O=C(NNC(=O)C1CCCCC1)c1ccc(F)cc1Cl	x	x	39.4%	x	x
O=C(NC1CCCc2ccccc21)c1csc2ccccc12 (stereo not given)	x	x	-17.6%	x	x
COc1ccc(CN[C@H](C)c2onc(C)c2C(=O)O)cc1	x	x	28.2µM*	x	x
O=C(CCl)N1c2ccccc2SCC1c1ccccc1 (stereo not given)	i	1.2%	20µM*	-34.1%	-24.0%
O=[N+]([O-])c1ccc2oc(C(O)c3cccc(Cl)c3)cc2c1 (stereo not given)	i	25.1µM*	1.8%	-3.7%	-43.0%
O=C1c2ccccc2C(=O)N1CCCc1cn(C[C@H]2CC[C@@H]([C@@H]3CC[C@H](Cn4cc(CCCN5C(=O)c6ccccc6C5=O)nn4)O3)O2)nn1	i	-0.4%	-58.7%	-7.2%	x
Cc1nc2cc(F)ccc2cc1C(=O)NCc1cccnc1-n1cncn1	x	x	-5.4%	x	x
COCCn1cnnc1SCc1csc(-c2cc(Br)ccc2OC)n1	x	x	15.8µM*	x	x
COc1ccc(-c2nn(-c3ccc(F)cc3)c(OC(C)=O)c2-c2ccc(NC(C)=O)cc2)cc1OC	x	x	11.2µM*	x	x
COc1ccc(N2CCN(C(=O)c3cc(N4C(=O)C5C6CCC(C6)C5C4=O)ccc3Cl)CC2)cc1 (stereo not given)	x	-0.8%	-17.5%	-25.0%	5.4%
CO[C@H]1C[C@H](O[C@H]2[C@H](C)O[C@@H](O[C@@H]3/C(C)=C/C[C@@H]4C[C@@H](C[C@]5(C=C[C@H](C)[C@@H](C6CCCCC6)O5)O4)OC(=O)[C@@H]4C=C(C)[C@@H](O)[C@H]5OC/C(=C\C=C\[C@@H]3C)[C@]54O)C[C@@H]2OC)O[C@@H](C)[C@@H]1O	x	x	9.7%	x	x
COc1ccc(S(=O)(=O)N(C)C[C@@H]2Oc3c(NC(=O)Nc4ccccc4)cccc3C(=O)N([C@@H](C)CO)C[C@H]2C)cc1	15.8µM*	x	x	x	x
CCOC(=O)c1cc(C#N)c(Oc2ccccc2)nc1-c1ccccc1	i	12.6µM*	0.0%	-2.9%[15.4 µM]	4.6%
CC(=O)N1c2ccc(S(=O)(=O)NCCC(=O)N3CCCC(C)C3)cc2CC1C (stereo not given)	i	11.2µM*	-3.8%	2.8%	u
CCc1ccccc1N1CC(c2nc3ccccc3n2CCC2CCCCC2)CC1=O (stereo not given)	u	x	28.2µM*	x	x
CCOC(=O)c1cc(-c2ccc(S(=O)(=O)N3CCN(c4cc(C)ccc4C)CC3)s2)on1	x	x	-0.4%	x	x
Cc1ccc(S(=O)(=O)N2CCC(C(=O)OC(C)C(=O)N3CCOCC3)CC2)cc1 (stereo not given)	i	0.8%	-21.2%	-4.0%	13.4%
CC1CCN(C(=O)c2cc3c(ccc4ccccc43)o2)CC1	i	-0.2%	44.7µM*	-11.0%	12.6%
O=C(O)c1cccc(N/N=C/c2cccc3ccccc23)c1	i	6.1%	u	-12.6%	-8.6%[15.4 µM]
O=C(O)C1CCN(C(=O)c2ccccc2N2C(=O)[C@@H]3Cc4c([nH]c5ccccc45)C(c4cccc(Cl)c4)N3C2=O)CC1 (stereo not given in full)	12.6µM*	-0.4%	u	-1.0%	x
O=C(CSc1nc2scc(-c3ccco3)c2c(=O)n1-c1ccccc1)N1CCOCC1	i	8.1%	0.3%	-11.7%	u
Cn1c(-c2csc(-c3ccccc3)n2)n[nH]c1=S	i	-3.6%	31.6µM*	-6.8%	u
Cc1cc(C)n(Cc2ccc(C(=O)NCC3Cn4cccc4CN3Cc3ccccc3)o2)n1 (stereo not given)	x	x	270.4%	x	x
CNC(=O)[C@@H](C1CCCCC1)N1CCC[C@H]1C(=O)N1CCN(CCOC)CC1	x	x	15.8µM*	x	x
SMILES	FUS yeast rescue	Mito fusion act	12-LOX inh	gsp antagonist	gsp agonist
COc1ccc(C2/C(=C(\O)c3ccc(C)cc3)C(=O)C(=O)N2CCCO)cc1 (stereo not given)	x	x	0.562µM*	x	x
Cc1nnc(N2C(=O)C(O)=C(C(=O)c3ccco3)C2c2ccc(F)cc2)s1 (stereo not given)	i	1.3%	u	-3.6%	u
c1ccc(C[n+]2csc3ccccc32)cc1	i	4.5%	u	3.5%	2.6%
O=C(O)c1ccc(NC(=S)NC(=O)c2ccc(-c3ccc(Br)cc3)o2)cc1	i	4.1%	17.8µM*	-7.0%	-9.2%[15.4 µM]
Cc1cccc(-c2noc(-c3cccc(F)c3)n2)c1	x	x	1.4%	x	x
Oc1ccc(Nc2ccc3ccccc3c2)cc1	i	x	44.7µM*	5.9%	-0.2%[15.4 µM]
CC(=O)c1sc(N/N=C\c2c(O)ccc3ccccc23)nc1C	i	x	39.8µM*	-6.0%	12.0%
OCC1(Cc2ccc(Cl)cc2)CCN(CCCc2ccccc2)CC1	i	-2.8%	3.16µM*	6.4%	-17.3%

From PubChem
